# Assay outcomes (PubChem)
# HT1080NT lethal: kills 2HG-producing HT-1080-NT fibrosarcoma cells; 360,000 compounds, 1.6% hits; HT-1080-NT fibrosarcoma viability, CellTiter-Glo ATP luminescence, 48 h; Potency, µM (highest dose often 46.1 µM), actives largely listed as cytotoxic;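 note: NT is the 2HG producing partner of a matched IDH1 knockdown line; nearly all actives have a fitted effect of over 55% in size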
#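 Fibrosarcoma NT cells, 750 per well in 5% FBS RPMI, were exposed to compound for 48 hours. Viability: CellTiter-Glo luminescence.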
# KB-V1 cytotox: KB-V1 MDR subline cytotoxicity | KB-V1 MDR cells viability, CellTiter-Glo, 72 h | Potency, µM (series often up to 46.1 µM), usual class: cytotoxic | 400,000 compounds, 3.4% hits; note: nearly all actives have a fitted effect of over 60% in size
#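 Cytotoxicity via CellTiter-Glo luminescence after 72 h compound exposure at 37 degrees C. Cells: drug-selected KB-V1 line, DMEM phenol-red free plus 10% FBS. Compounds tested at multiple concentrations; normalized data fitted to concentration-effect curves.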
# MCF10A rerep: inducers of DNA re-replication in MCF 10A breast cells; 350,000 compounds, 2.9% hits; MCF 10A DNA re-replication, Hoechst nuclear intensity, 48 h; Potency, µM (doses to about 46.1 µM), most hits filed as activators; note: nearly all actives have a fitted effect of over 50% in size
# KB-3-1 cytotox: KB-3-1 parental cell cytotoxicity | KB-3-1 viability, CellTiter-Glo ATP luminescence, 72 h | Potency, µM (doses to about 46.1 µM), usual class: cytotoxic | 400,000 compounds, 1.4% hits | AID 1347075; note: nearly all actives have a fitted effect of over 60% in size
#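 Parental KB-3-1 viability, qHTS format: 72 h compound exposure, 37 °C; CellTiter-Glo; media-only wells and DMSO plates as controls; concentration-effect fits on corrected data.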
# SW480 rereplic: inducers of DNA re-replication in SW480 colon cancer cells; SW480 DNA re-replication, Hoechst DNA content imaging, 48 h; Potency, µM (top dose mostly 46.1 µM), hits mostly activators; 340,000 compounds, 1.8% hits; note: nearly all actives have a fitted effect of over 55% in size
#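 Image-based read-out: total Hoechst fluorescence of nuclei (405 nm excitation, 500-530 nm emission), with hits raising the fraction of high-intensity nuclei. SW480 colon cells incubated 48 hr with compounds at 37 C.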
# HT1080 IDH1KD tx: toxicity to HT-1080 IDH1 knockdown cells (counter line). HT-1080 IDH1 knockdown viability, ATP luminescence, 48 h. Potency, µM (doses to about 46.1 µM), most hits filed as cytotoxic. 360,000 compounds, 2% hits. AID 686971
#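 After a 2 h attachment period, IDH1KD HT-1080 cells took pin-transferred compound for 48 h at 37 °C; ATP-based luminescence after 10 min room-temperature reagent incubation reported viability.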
# Hits are given with their value; – = inactive; ? = inconclusive; · = not tested or not shown; ! = a repeat was not active. An excerpt weighted towards active compounds, which were near 7.9% of everything screened. Calls come from the whole dose curve; as a rule, active = well fitted curve in the direction sought with a large enough effect; inconclusive = small, poorly fitted or top-dose-only effect, or another doubt; inactive = no such curve, though single readings can be large; an effect the other way counts as inactive or inconclusive.
SMILES,HT1080NT lethal,KB-V1 cytotox,MCF10A rerep,KB-3-1 cytotox,SW480 rereplic,HT1080 IDH1KD tx
C[C@H](O)[C@@H]1CN2CCc3c([nH]c4ccccc34)[C@@H]2C[C@@H]1N(C)C(=O)Nc1ccccc1,–,–,·,–,·,–
O=C(O)c1ccc(COc2ccccc2/C=C2\NC(=O)N(Cc3ccccc3)C2=O)cc1,–,–,–,–,?,–
O=C(N/N=C/c1sc(=O)[nH]c1-[n+]1ccccc1)c1ccccc1[O-],–,–,–,–,–,–
CCCOc1ccc(C2C(C(=O)c3ccc(C)o3)=C(O)C(=O)N2Cc2ccco2)cc1 (stereo not given),–,18.4µM,–,–,?,–
N=c1c2c(ncn1CCCO)Oc1c(ccc3ccccc13)C2c1ccccc1 (stereo not given),?,16µM,?,?,?,–
COc1ccc(NS(=O)(=O)c2ccc(NC(=O)c3ccc(N(C)S(C)(=O)=O)cc3)cc2)c(OC)c1,?,–,–,4.6µM,–,?
Cc1ccc(C(=O)NC(=S)Nc2ccccc2N2CCCC2)cc1[N+](=O)[O-],–,–,2.59µM,–,–,–
CC1CC1c1ccc(/C=C(\C#N)C(=O)Nc2ccc(Cl)cc2Cl)o1 (stereo not given),–,?,16µM,–,·,–
C/C(=N\NC(=O)c1ccccc1O)c1ccc(Br)s1,?,?,–,–,·,14.6µM
CNC(=S)N/N=C/c1ccc(-c2ccc(C(=O)O)cc2)o1,?,6.5µM,?,–,?,8.2µM
CCOc1ccc(C(=O)NCCc2sc(-c3cccc(F)c3)nc2C)cc1OCC,·,–,·,–,·,·
CC1CCc2nc(/C(C#N)=C/c3cccnc3)sc2C1 (stereo not given),–,?,20.6µM,–,?,?
O=C(CN1C(=O)COc2ccc(S(=O)(=O)N3CCOCC3)cc21)N1CCN(c2ccccc2F)CC1,·,–,·,–,·,·
COc1ccc(OC)c(-n2nnnc2SCC(=O)Nc2ccccc2OC)c1,–,–,–,–,–,–
COc1ccc(-c2cc(C(F)(F)F)nc(N3CCN(C)CC3)n2)cc1OC,?,16µM,–,?,–,?
CCC(C(=O)NC1CCCC1)N(Cc1ccco1)C(=O)Cn1nnc(-c2ccc(C)cc2)n1 (stereo not given),–,–,–,–,–,–
Cc1cc(C)c(C#N)c(SCc2nnc(-c3ccccc3)o2)n1,–,3.66µM,2.59µM,–,8.2µM,–
C#CCOCCOCCOCCNc1nc(N2CCOCC2)nc(N2CCN(C(=O)CCCCCCCCCCNC(=O)[C@@H]([C@H](C)CC)n3cc(CCCCCN)nn3)CC2)n1,–,–,12µM,–,?,–
Cc1csc(NC(=O)CSc2ccc(-c3ccccc3)nn2)n1,–,23µM,–,–,–,–
CC(CNC(=O)Cn1c(-c2cccs2)cc2ccccc21)c1ccccc1 (stereo not given),·,–,·,–,·,·
CCC(CO)Nc1nc2ccc(Cl)cc2c2ccccc12 (stereo not given),?,–,?,–,?,18µM
O=C(Nc1ccc(Cl)c([N+](=O)[O-])c1)C(Sc1ccccc1)c1ccccc1 (stereo not given),?,?,?,26µM,–,21µM
CCN(C1CCCCC1)S(=O)(=O)c1ccc(S(=O)(=O)NCc2ccncc2)cc1,?,7.3µM,–,–,–,?
Cn1ncc(Br)c1C(=O)N1CCc2ccccc21,–,?,–,–,0.52µM,–
Cc1ccc(-c2nc(-c3ccccn3)no2)cc1,5.2µM,6.5µM,–,9.2µM,–,6.5µM
SMILES,HT1080NT lethal,KB-V1 cytotox,MCF10A rerep,KB-3-1 cytotox,SW480 rereplic,HT1080 IDH1KD tx
CCc1ccc(NC(=O)N(CCCN2CCOCC2)Cc2cccs2)cc1,–,–,–,–,–,–
COc1ccc(OC)c(-c2nc3c(C)n[nH]c(=O)c3[nH]2)c1,?,18µM,–,–,–,?
O=C1COc2cc(S(=O)(=O)CCC(=O)N3CCN(c4ccccc4)CC3)c(Cl)cc2N1,·,–,·,–,·,·
Cn1nc([N+](=O)[O-])nc1Sc1cccc2cccnc12,–,?,–,–,–,–
CC(=O)N(CCS(=O)(=O)c1ccc(Cl)cc1)Cc1cccs1,–,–,–,–,–,–
CCc1nnc(NC(=O)c2ccc(N(C)S(=O)(=O)c3ccccc3)cc2)s1,–,6.51µM,–,–,–,–
O=C(Nc1ccc(Oc2cccnc2)cc1)c1ccccc1F,–,16µM,–,?,–,–
O=C(OCc1cc(Cl)cc2c1OCOC2)c1cccnc1Cl,–,–,–,–,–,–
COc1cccc(NC(=O)N2CCC(C(=O)Nc3ccc(C)cc3C)CC2)c1,–,15µM,–,–,–,–
COc1ccc(C)cc1NC(=O)C(C)N(c1ccc(C)cc1)S(C)(=O)=O (stereo not given),–,–,–,–,–,–
COc1cccc(OC(=O)CSc2nnc(-c3ccccc3OC)o2)c1,·,–,·,–,·,·
O=S(=O)(c1ccc(OC(F)(F)F)cc1)N1CCN(c2nc(-c3ccccc3)nc3ccccc23)CC1,·,–,·,–,·,·
O=C(Cn1ncc2c3ccccc3n(Cc3ccccc3F)c2c1=O)NCCN1CCOCC1,–,–,–,–,–,–
CCC(Sc1nc2ccccc2c2nc(CCc3c(C)n[nH]c3C)nn12)C(=O)Nc1ccc(F)cc1 (stereo not given),·,–,·,–,·,·
O=C1Nc2ccccc2Oc2cc([N+](=O)[O-])cc(Oc3ccccc3)c21,–,–,?,–,–,–
C=CCn1c(=N)c(C(=O)NCCCOC)cc2c(=O)n3ccccc3nc21,–,–,2.1µM,–,1.3µM,–
CC(=O)OCC(=O)[C@H]1CC[C@H]2[C@@H]3CCC4=CC(=O)CC[C@]4(C)[C@H]3CC[C@]12C,–,15µM,–,?,–,–
CCCOc1ccc2cc(C(=O)NCc3ccccc3)c(=O)oc2c1,–,–,23µM,–,–,–
O=C(N(c1ccccc1)c1ccccc1)N(c1ccccc1)c1ccccc1,–,?,?,–,?,–
CN(C)CCNC(=O)C(=O)Nc1ccc2c(c1)N(S(=O)(=O)c1cccs1)CCC2,–,?,?,6.51µM,18.4µM,?
O=C(CNC(=S)N(CCCN1CCOCC1)Cc1cccs1)NCCCN1CCOCC1,–,–,–,–,–,–
Cc1ccc(S(=O)(=O)Nc2ccc(N(C)S(=O)(=O)c3ccc(C)cc3)cc2)cc1,–,–,–,–,–,?
COc1cc(C2C3=C(COC3=O)Oc3cc4c(cc32)OCO4)cc(OC)c1OC (stereo not given),0.1µM,0.1µM!,0.23µM,0.58µM,0.13µM,?
CCOc1ccccc1NC(=O)C1=C(C)NC(=S)NC1c1cccs1 (stereo not given),–,13µM,–,–,–,–
CC(C)OC(=O)CC(=O)CSc1nc2c(c(-c3cccs3)c1C#N)CCC2,–,–,21µM,–,–,–
